Measured values taken from PubChem BioAssay AID1159580 (chemical genetic matrix, 2015).
Several values for one entry are separate records, joined by “and”; a condition that tells them apart may be missing. Identical values can stand only once. Hit rate of the full screen: of about 5,500 compounds, about 2,000 (36%) were called active. Roughly 18% stayed inconclusive and do not appear here. No stated cut-off is given here; in the data, active means normalized growth mostly below about 0.91 (no sharp cut-off); inconclusive means no clear call, values can overlap the other calls; inactive means mostly above about 0.92. This is one part of the list.

Assay: chemical genetic growth profiling, strain panel (AID 1159580);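 further: tested at 20 µM; growth read once vehicle control cultures reached saturation at 30 °C; 1 = growth at the plate median or of vehicle wells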
Details: S. cerevisiae deletion strains, growth OD

Measured: normalized growth

CCCCNc1cc(C(=O)O)cc(S(N)(=O)=O)c1Oc1ccccc1
inactive: locus YAL013W, strain DEP1, stronger effect = lower value 0.964 | locus YAL021C, strain ccr4, stronger effect = lower value 1.03 | locus YAL026C, strain drs2, stronger effect = lower value 1.01 | locus YAL030W, strain snc1, stronger effect = lower value 1.01 | locus YAL040C, strain CLN3, stronger effect = lower value 0.946 | locus YBL061C, strain skt5, stronger effect = lower value 0.992 | locus YBR009C, strain hhf1, stronger effect = lower value 0.997 | locus YBR021W, strain FUR4, stronger effect = lower value 0.985 | locus YBR023C, strain chs3, stronger effect = lower value 0.999 | locus YBR171W, strain sec66, stronger effect = lower value 0.998 | locus YBR229C, strain ROT2, stronger effect = lower value 0.987 | locus YBR231C, strain swc5, stronger effect = lower value 0.99 | locus YBR279W, strain paf1, stronger effect = lower value 1.01 | locus YCL011C, strain gbp2, stronger effect = lower value 1 | locus YCL016C, strain dcc1, stronger effect = lower value 0.993 | locus YCL029C, strain bik1, stronger effect = lower value 0.981 | locus YCL069W, strain vba3, stronger effect = lower value 1.01 | locus YCR088W, strain abp1, stronger effect = lower value 1.01 | locus YDL005C, strain med2, stronger effect = lower value 0.999 | locus YDL035C, strain GPR1, stronger effect = lower value 0.996 | locus YDL040C, strain nat1, stronger effect = lower value 0.999 | locus YDL074C, strain BRE1, stronger effect = lower value 1.03 | locus YDL101C, strain DUN1, stronger effect = lower value 0.992 | locus YDL134C, strain PPH21, stronger effect = lower value 0.965 | locus YDL185W, strain tfp1, stronger effect = lower value 0.98 | locus YDL192W, strain arf1, stronger effect = lower value 0.991 | locus YDR001C, strain nth1, stronger effect = lower value 1.01 | locus YDR069C, strain doa4, stronger effect = lower value 1.01 | locus YDR101C, strain arx1, stronger effect = lower value 0.992 | locus YDR137W, strain rgp1, stronger effect = lower value 1.01 | locus YDR150W, strain NUM1, stronger effect = lower value 0.975 | locus YDR159W, strain sac3, stronger effect = lower value 0.943 | locus YDR162C, strain NBP2, stronger effect = lower value 0.982 | locus YDR195W, strain ref2 0.983 | locus YDR297W, strain sur2, stronger effect = lower value 0.997 | locus YDR318W, strain mcm21, stronger effect = lower value 0.989 | locus YDR334W, strain swr1, stronger effect = lower value 1.02 | locus YDR335W, strain msn5, stronger effect = lower value 1.01 | locus YDR363W, strain ESC2, stronger effect = lower value 0.992 | locus YDR388W, stronger effect = lower value 0.975 | locus YDR392W, strain spt3, stronger effect = lower value 0.906 | locus YDR502C, strain sam2, stronger effect = lower value 1.01 | locus YEL003W, strain gim4, stronger effect = lower value 1.01 | locus YEL037C, strain rad23, stronger effect = lower value 1 | locus YEL061C, strain CIN8 (second series), stronger effect = lower value 1.03 | locus YEL061C, strain CIN8, stronger effect = lower value 0.994 | locus YER002W, strain NOP16, stronger effect = lower value 0.986 | locus YER015W, strain faa2, stronger effect = lower value 1.01 | locus YER016W, strain bim1, stronger effect = lower value 0.987 | locus YER110C, stronger effect = lower value 0.978 | locus YER111C, strain swi4, stronger effect = lower value 0.998 | locus YER155C, strain BEM2 (second series), stronger effect = lower value 0.974 | locus YER155C, strain BEM2, stronger effect = lower value 0.989 | locus YER167W, strain BCK2, stronger effect = lower value 0.98 | locus YFR010W, strain ubp6, stronger effect = lower value 1.01 | locus YGL078C, strain dbp3, stronger effect = lower value 0.97 | locus YGL086W, strain mad1, stronger effect = lower value 0.998 | locus YGL167C, strain pmr1, stronger effect = lower value 1 | locus YGL173C, strain kem1, stronger effect = lower value 0.983 | locus YGL227W, strain vid30, stronger effect = lower value 0.992 | locus YGL240W, strain doc1, stronger effect = lower value 0.996 | locus YGL248W, strain PDE1, stronger effect = lower value 1 | locus YGL253W, strain hxk2, stronger effect = lower value 1.04 | locus YGR078C, strain PAC10, stronger effect = lower value 0.98 | locus YGR135W, strain pre9, stronger effect = lower value 0.957 | locus YGR252W, strain gcn5, stronger effect = lower value 0.956 | locus YHR013C, strain ard1, stronger effect = lower value 0.972 | locus YHR027C, strain rpn1, stronger effect = lower value 1.01 | locus YHR030C, strain SLT2, stronger effect = lower value 0.983 and 1.03 | locus YHR079C, strain IRE1 (second series), stronger effect = lower value 0.99 | locus YHR079C, strain IRE1, stronger effect = lower value 1.07 | locus YHR094C, strain hxt1, stronger effect = lower value 0.97 | locus YHR129C, strain ARP1, stronger effect = lower value 0.99 | locus YHR142W, strain chs7, stronger effect = lower value 1.03 | locus YHR200W, strain rpn10, stronger effect = lower value 0.984 | locus YIL066C, strain RNR3, stronger effect = lower value 0.997 | locus YIL073C, strain SPO22, stronger effect = lower value 0.937 | locus YIL125W, strain kgd1, stronger effect = lower value 0.973 | locus YIR030C, strain dcg1, stronger effect = lower value 0.981 | locus YJL092W, strain hpr5, stronger effect = lower value 1.01 | locus YJL095W, strain BCK1 (second series), stronger effect = lower value 0.999 | locus YJL095W, strain BCK1, stronger effect = lower value 1.03 and 1.02 | locus YJL115W, strain asf1, stronger effect = lower value 1 | locus YJL129C, strain trk1, stronger effect = lower value 1.01 | locus YJL134W, strain LCB3, stronger effect = lower value 0.993 | locus YJL154C, strain vps35, stronger effect = lower value 1 | locus YJL164C, strain tpk1, stronger effect = lower value 1.01 | locus YJL166W, strain qcr8, stronger effect = lower value 1.01 | locus YJL168C, strain set2, stronger effect = lower value 0.982 | locus YJL187C, strain SWE1 (second series), stronger effect = lower value 1.01 | locus YJR043C, strain POL32, stronger effect = lower value 1 | locus YJR066W, strain TOR1, stronger effect = lower value 0.966 | locus YJR075W, strain HOC1, stronger effect = lower value 0.971
